PAX8 inh HTS – inhibitors of PAX8-driven TPO luciferase reporter, primary screen, RMG-I cells, single concentration. SteadyGlo, 24 h. inhibition, % at 12.6 µM. 1.2% of 360,000 active;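 active = mean replicate inhibition at least 60% with every replicate also reaching 60%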;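 also: luciferase light reporting Pax8 driven TPO promoter activity; plate controls were median of neutral control wells for no effect and mitoxantrone controls for full effect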
LMP1 NFkB inh – EBV LMP1-driven NF-kappaB luciferase reporter inhibitors, primary screen, cell-based, luminescence, single point. LMP1-induced NF-kappaB luciferase reporter cells. inhibition, % at 12.5 µM. 0.69% of 350,000 active; in the data active = inhibition above about 41%;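 also: 0% = neutral control wells and 100% = reference inhibitor control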
LGR2 antag – inhibitors of bursicon-induced LGR2 CRE-luciferase signal, primary screen, cell-based, HEK293, CRE-luciferase reporter, bursicon stimulation; inhibition, % at 9.99 µM; Drosophila bursicon receptor LGR2 (rickets); AID 720647, 2013; 0.35% of 380,000 active; bursicon-stimulated, 4 h;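 active = drop in luminescence signal, shown as inhibition above about 50% in the replicate tests, limit read from the data, passing the limit was not always enough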;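 also: agonist challenge used bursicon conditioned medium at about half maximal strength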
EWS-Fli block – EWS/Fli-driven NR0B1 reporter inhibitors, primary screen, A673 cells, NR0B1 luciferase, luminescence, MLPCN library; 0.67% of 350,000 active; inhibition, % at 12.6 µM; viability-normalised;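 active = mean inhibition of at least 50% after viability correction, with every replicate also passing that limit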;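 also: firefly luciferase signal divided by Alamar Blue viability fluorescence both relative to DMSO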
TWEAK-Fn14 inh – inhibitors of TWEAK-Fn14 signaling, primary screen, luciferase reporter cells, uHTS. AID 1159606, 2016. TWEAK-stimulated Fn14 reporter cells, luciferase luminescence, 8 h. inhibition, % at 10 µM. 2% of 360,000 active; in the data active = inhibition above about 50%
TROY signal inh – inhibitors of TROY-driven NF-kB signaling, primary screen, Q293 LMP1-TROYcd cells, NF-kB luciferase, uHTS | Q293 LMP1-TROYcd NF-kB luciferase reporter, 4 h | inhibition, % at 10 µM | 0.98% of 360,000 active | AID 1347056, 2019;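 active = compounds whose plate-normalised and pattern-corrected inhibition of the luciferase reporter signal at the single screening dose is 50% or more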
* = called active by the depositor; · = no result shown; ! = a repeat was not active. Most compounds without a hit are left out; they make up all but 3.2% or so of the library.

SMILES	PAX8 inh HTS	LMP1 NFkB inh	LGR2 antag	EWS-Fli block	TWEAK-Fn14 inh	TROY signal inh
CC(=O)Nc1ccc(NC(=O)c2cccc(-c3cc4ccccc4oc3=O)c2)cc1	-35	-39	-49	-36	-14	-34
C[C@@H]1CCCCO[C@H](CN(C)S(=O)(=O)c2ccc(Cl)cc2)[C@@H](C)CN([C@@H](C)CO)C(=O)c2cc(NC(=O)Nc3ccc(C(F)(F)F)cc3)ccc2O1	82*	·	1	45	·	·
CCOC(=O)c1sc(NC(=O)c2cc3ccccc3o2)nc1C	-1	2	-69	87*	-13	-40
COc1ccc(S(=O)(=O)Nc2ccc3c(c2)CC(=O)N([C@H](C)CO)C[C@@H](C)[C@@H](CN(C)Cc2ccc(-c4ccccc4)cc2)O3)cc1	31	·	-11	28	·	·
CO[C@@H](CN(C)C(=O)c1ccccc1F)[C@@H](C)CN([C@H](C)CO)S(=O)(=O)c1ccc(Cl)cc1	·	·	-10	-4	·	·
C[C@H]1CN([C@@H](C)CO)C(=O)c2cc(C#CCN(C)C)cnc2O[C@@H]1CN(C)S(=O)(=O)c1cn(C)cn1	·	·	14	11	·	·
CC(C(=O)NCc1ccc(Cl)cc1)n1cccc1C(=O)c1ccccc1 (stereo not given)	0	74*	7	2	16	-11
CCOC(=O)c1c(SCCN2CCCCC2)n(-c2ccccc2)c(=S)n(-c2ccccc2)c1=O	-14	-3	8	79*	18	17
CC(C)Nc1ncnc2c1ncn2[C@H]1CN(Cc2ccco2)C[C@@H](CO)O1	-15	·	11	-2	-2	-3
O=C(Nc1nc2c(s1)CCCC2)c1ccc(N2C(=O)CCC2=O)cc1	-157	-7	-36	·	-12	-31
Cc1ccc(NS(=O)(=O)c2cc(NC(=O)c3ccc4c(c3)NC(=O)CS4)ccc2C)c(C)c1	48	7	24	14	72*	64*
COc1ccc2c3c([nH]c2c1)[C@H](CO)N(C(=O)CN1CCOCC1)CC31CCN(C(C)=O)CC1	·	·	-5	0	·	·
COc1ccc2c(c1)CC/C(=C\Nc1ccc3c(c1)OCO3)C2=O	·	-43	-34	-99	9	-20
COc1ccc(NC(=O)O/N=C/c2c(C)nn(C(C)(C)C)c2C)cc1	-128	-17	·	-52	-10	65*
Cc1ccc2nc(NC(=O)c3ccccc3F)sc2c1	-34	-29	40	43	69*	8
CN(C)CCCNC(=O)C[C@H]1CC[C@@H]2[C@H](COc3ccc(NC(=O)c4cccc(F)c4)cc3C(=O)N2C)O1	-44	·	-15	-19	·	·
COc1cccc(/C=N/Nc2ncnc(Cl)c2N)c1O	·	65*	·	5	-5	61*
O=C(C[C@H]1C[C@@H]2c3cc(NC(=O)C4CCOCC4)ccc3O[C@@H]2[C@H](CO)O1)NC1CCCC1	-4	·	4	1	·	·
COC(=O)c1cccc(NC(=O)Nc2ccc(Cl)cc2)c1	-63	-5	-13	75*	-3	-19
CO[C@H]1CC[C@@H]2CCOc3ccc(C#N)cc3C(=O)N(C)[C@@H](C)C(=O)N(C)C[C@H]1O2	-12	·	-1	1	·	·
Cc1cc(C)cc(NC(=O)NCc2c(-c3ccccc3)noc2C)c1	-6	16	3	1	-5	-19
CCN(CC)c1ccc(/C=N/Nc2nc(C)cc(=O)[nH]2)c(O)c1	75*	61*	15	19	30	2
COc1cccc(-c2ccc([C@H]3[C@H](CO)N4C(=O)CN(C(=O)NC(C)C)C[C@@H]34)cc2)c1	-6	·	-5	-5	·	·
CCCC(=O)Nc1ccc2c(c1)C(=O)N(C)C[C@@H](OC)[C@@H](C)CN(CCC(F)(F)F)[C@@H](C)CO2	5	·	10	6	·	·
CCOc1ccccc1NC(=O)Cn1c(=O)sc2ccccc21	12	64*	5	6	-13	-1
SMILES	PAX8 inh HTS	LMP1 NFkB inh	LGR2 antag	EWS-Fli block	TWEAK-Fn14 inh	TROY signal inh
C[C@@H]1CCCCO[C@@H](CN(C)Cc2ccc(Cl)c(Cl)c2)[C@H](C)CN([C@H](C)CO)C(=O)c2cc(NC(=O)NC3CCCCC3)ccc2O1	65*	·	4	-13	·	·
S=C(Nc1cccc2ccccc12)Nc1cccc2ccccc12	-2	-4	-4	-45	92*	49
O=C(NNc1nc2ccccc2s1)Nc1ccc(F)cc1	-82	-8	-82	-83	65*	45
Cn1cccc1C(=O)Nc1nc(-c2ccccn2)cs1	·	42*	·	·	7	-77
CSc1ccccc1CNc1nc(NCC2CC2)nc2ccsc12	48	·	32	31	29	52*
CC(=O)N1CC(=O)N2[C@H](CO)[C@@H](c3ccc(-c4cccc(C(=O)N(C)C)c4)cc3)[C@H]2C1	-33	·	-3	-11	·	·
Cc1noc(C)c1S(=O)(=O)N(C)C[C@H]1OCCCC[C@H](C)Oc2ccc(NS(=O)(=O)c3ccc(Cl)cc3)cc2C(=O)N([C@H](C)CO)C[C@@H]1C	70*	·	2	4	·	·
Cc1ccc(OCC(=O)NC(=S)Nc2ccccn2)c(Br)c1	-196	21	71*	52*	91*	79*
O=C(CC1CC1)N[C@H]1CC[C@@H](CCNS(=O)(=O)c2ccc(Cl)cc2)O[C@H]1CO	2	·	7	-5	·	·
O=C(CN1CCCCC1)NC(=O)NC1CCCC1	-45	-6	·	-12	-18	-8
Cc1cccc(CN2C(=O)/C(=C\c3ccc(C(=O)NCCN4CCOCC4)cc3)Sc3ccccc32)c1	·	6	·	·	41	62*
C[C@H]1CN([C@@H](C)CO)C(=O)c2c(c3ccccc3n2C)-c2ccccc2CO[C@@H]1CN(C)S(=O)(=O)c1ccccc1F	74*	·	17	7	·	·
COc1cccc(-c2ccc3c(c2)[C@H]2[C@H](CCN2C(=O)CC2CC2)[C@H](CO)N3C)c1	-12	·	-22	-6	·	·
CCC(=O)N1CC2(C1)[C@@H](c1ccc(-c3cccc(F)c3)cc1)[C@@H](CO)N2CC1CC1	9	·	0	2	·	·
Cc1ccc(S(=O)(=O)N(C)Cc2ccc(C(=O)N/N=C/c3ccc(OC(F)F)cc3OC(F)F)cc2)cc1	28	4	·	18	60*	36
O=C(C[C@@H]1CC[C@@H]2[C@H](COC[C@H](O)CN2C(=O)c2ccccc2F)O1)N1CCN(c2ccccc2)CC1	1	·	-9	5	·	·
CN1CCN(C(=O)C[C@@H]2CC[C@H]3[C@H](COc4ccc(NC(=O)c5ccc(F)c(F)c5)cc4C(=O)N3C)O2)CC1	0	·	-8	2	·	·
O=C(C[C@H]1C[C@@H]2c3cc(NS(=O)(=O)c4ccc(F)cc4)ccc3O[C@@H]2[C@@H](CO)O1)NCc1ccc(Cl)cc1	31	·	28	-11	·	·
C[C@H](CO)N1C[C@H](C)[C@H](CN(C)S(=O)(=O)c2cn(C)cn2)Oc2c(NS(C)(=O)=O)cccc2C1=O	·	·	-3	20	·	·
NC(=O)C(C(=O)/C=C/c1ccc(Cl)cc1)=C1SCCS1	89*	25	25	-8	51*	-2
C[C@@H]1CCCCO[C@H](CN(C)Cc2ccccc2)[C@@H](C)CN([C@@H](C)CO)C(=O)c2cc(NC(=O)NC3CCCCC3)ccc2O1	-5	·	18	5	·	·

Screens deposited in PubChem BioAssay by several laboratories.
